Compounds without any hit were thinned out: in the full panel of roughly 83,000, 20% have a hit.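 Treatment: one concentration, 48 hours, 96-well format. Scoring: percent growth, with anything below 10 considered active.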 A number with no mark means an inactive call. Active and inactive are the calls of the source.

Among the test systems are HCT-15 colon; HT29 colon; SNB-75 CNS; SNB-19 CNS; U251 CNS; PC-3 prostate; SK-MEL-5 melanoma; UACC-62 melanoma; SK-MEL-28 melanoma; LOX IMVI melanoma.
Holding throughout (test): NCI-60 one-dose screen, 48 h (100 = growth as untreated, 0 = no growth, -100 = all killed)
Common to all, as to details: 10 µM unless noted

As to `COc1cc(-c2nc3sc4c(c3c(=O)[nH]2)CCCCCC4)cc(OC)c1OC`, the growth in the assay with HCT-15 colon was 24.8%; with HT29 colon, 10.5%; with SNB-75 CNS, -0.669% (active); with SNB-19 CNS it was 21.2%; in the assay with U251 CNS, 25.8%; with PC-3 prostate, 38%. Moreover, the growth in the assay on SK-MEL-5 melanoma was 8.73% (active); in the assay with UACC-62 melanoma, 19.1%; with SK-MEL-28 melanoma, 51.6%.

On to `COC(=O)N/N=C/c1coc2ccc(Cl)cc2c1=O`, for which the growth in the assay on HCT-15 colon is 97%; in the assay with HT29 colon, 95.4%; in the assay with SNB-75 CNS, 80.5%; in the assay on SNB-19 CNS, 98.4%; in the assay with U251 CNS, 96.7%; with PC-3 prostate, 74%. The growth was 93.9% in the assay on UACC-62 melanoma, 86.7% with LOX IMVI melanoma and 100% with SK-MEL-28 melanoma.

For the compound `COc1cccc(-c2nc3cc(NC(=O)c4ccc(Cl)c(C#N)c4)ccc3o2)c1`, the growth was 51.6% with HCT-15 colon; -3.37% (active) in the assay on HT29 colon; -2.82% (active) in the assay with SNB-75 CNS; 5.09% (active) in the assay with SNB-19 CNS; -12.9% (active) in the assay on U251 CNS; 14.4% with PC-3 prostate. The growth is 5.38% (active) in the assay on SK-MEL-5 melanoma, 38.6% in the assay on UACC-62 melanoma, 21.9% with LOX IMVI melanoma and -7.87% (active) in the assay with SK-MEL-28 melanoma.

Regarding `COc1ccc(Cl)cc1Nc1nc(C(F)(F)F)ccc1C(=O)N/N=C/c1c(Cl)cccc1Cl`, the growth with HCT-15 colon is 30.6%; in the assay with HT29 colon, 52.1%; in the assay with SNB-75 CNS, 63.5%; with SNB-19 CNS, 55.5%; in the assay on U251 CNS, 29.1%; in the assay with PC-3 prostate, 48.5%. Also, the growth in the assay with SK-MEL-5 melanoma was 13.4%; with UACC-62 melanoma, 52.9%; with LOX IMVI melanoma, 32.3%; in the assay with SK-MEL-28 melanoma it was 62.2%.

Regarding `N#CC(C#N)C(C#N)C#N`, the growth in the assay on HCT-15 colon is 103%; with HT29 colon, 97%; in the assay on SNB-75 CNS, 82%; with SNB-19 CNS it was 114%; with U251 CNS, 93.6%; with PC-3 prostate it was 90.4%. Further, the growth with SK-MEL-5 melanoma is 103%; in the assay with UACC-62 melanoma, 98.6%; with LOX IMVI melanoma it was 104%; in the assay on SK-MEL-28 melanoma, 110%.

For `O=C1OC2(c3ccccc31)c1ccccc1-c1ccccc12`, the growth with HCT-15 colon was 71.4%; in the assay with HT29 colon, 74.6%; with SNB-75 CNS it was 61.2%; with SNB-19 CNS, 83%; with U251 CNS, 63.6%; with PC-3 prostate, 74.4%. For the same compound, the values for the growth with UACC-62 melanoma, in the assay on LOX IMVI melanoma and in the assay on SK-MEL-28 melanoma were 57.4%, 77.6% and 74.5%, respectively.

Turning to `C/C(=C\CCc1ccoc1)CC/C=C(\C)CCCC1COC(=O)C1` (centres undefined), the growth was 99.2% with HCT-15 colon; 113% in the assay with HT29 colon; 96.7% in the assay with SNB-75 CNS; 99.6% in the assay with SNB-19 CNS; 95.6% with U251 CNS; 91.2% in the assay with PC-3 prostate. In addition, the results for the growth in the assay on SK-MEL-5 melanoma, in the assay with UACC-62 melanoma and in the assay on SK-MEL-28 melanoma were 98.6%, 80% and 96.9%, respectively.

Take `Cc1n(Cc2ccc3ccccc3c2)c2ccccc2[n+]1Cc1ccc2ccccc2c1`: the growth with HCT-15 colon was 15.7%; in the assay on HT29 colon, -53.3% (active); in the assay with SNB-75 CNS, -46.2% (active); with SNB-19 CNS, -91.7% (active); in the assay with U251 CNS, -87.6% (active); with PC-3 prostate, -68.1% (active). The growth in the assay on UACC-62 melanoma is -57.9% (active); in the assay with LOX IMVI melanoma it was -89% (active); in the assay on SK-MEL-28 melanoma, -58% (active).

As to `COc1ccc2c(c1)sc1nc(-c3ccc(Br)cc3)cn12`, the growth in the assay with HCT-15 colon was 110%; with HT29 colon, 108%; in the assay on SNB-75 CNS, 112%; in the assay with SNB-19 CNS it was 115%; in the assay with U251 CNS, 99.5%; with PC-3 prostate, 101%. The growth was 76.4% with SK-MEL-5 melanoma, 86.2% with UACC-62 melanoma, 99.1% with LOX IMVI melanoma and 112% in the assay on SK-MEL-28 melanoma.

Regarding `O=C(CNc1ccc2c(c1)C(=O)c1ccccc1C2=O)Nc1ccc2c(c1)C(=O)c1ccccc1C2=O`, the growth in the assay with HCT-15 colon is -81.5% (active); in the assay on HT29 colon it was -54.5% (active); in the assay with SNB-75 CNS it was -51.4% (active); in the assay on SNB-19 CNS it was -29.9% (active); in the assay on U251 CNS, -91.4% (active); in the assay on PC-3 prostate, -24.3% (active). Also, the growth is -98.1% (active) in the assay with SK-MEL-5 melanoma, -93.3% (active) in the assay with UACC-62 melanoma, -91.7% (active) in the assay on LOX IMVI melanoma and -75.1% (active) in the assay with SK-MEL-28 melanoma.

`COc1ccc(-c2ccc(O)c(C(=O)/C=C/c3cc(OC)c(OC)c(OC)c3)c2)cc1`: the growth with HCT-15 colon was 76.6%; in the assay on HT29 colon, 75%; in the assay on SNB-75 CNS, 96.9%; in the assay on SNB-19 CNS it was 99.4%; with U251 CNS it was 78%; in the assay on PC-3 prostate, 61.8%. In addition, the growth in the assay on SK-MEL-5 melanoma is 71.7%; with UACC-62 melanoma, 67.1%; with LOX IMVI melanoma, 62.5%; in the assay with SK-MEL-28 melanoma, 104%.

As for `Nc1nc(NC2CC2)c2ncn(C3C=CC(CO)C3)c2n1` (centres undefined), the growth with HCT-15 colon was 107%; with HT29 colon, 101%; in the assay on SNB-75 CNS, 117%; in the assay with SNB-19 CNS, 112%; in the assay with U251 CNS, 102%; in the assay on PC-3 prostate, 119%. Further, the growth is 83.6% in the assay on UACC-62 melanoma, 103% in the assay on LOX IMVI melanoma and 118% in the assay with SK-MEL-28 melanoma.

For the compound `O=Cc1ncc(-c2ccc(C(F)(F)F)cc2)c(NC2CCCCCC2)n1`, the growth in the assay on HCT-15 colon is -79% [100 µM] (active); in the assay with HT29 colon it was -80.8% [100 µM] (active); with SNB-75 CNS, -15.7% [100 µM] (active); in the assay with SNB-19 CNS, -47.6% [100 µM] (active); in the assay on U251 CNS, -98.2% [100 µM] (active); with PC-3 prostate, -81.7% [100 µM] (active). Besides, the growth in the assay on SK-MEL-5 melanoma was 5.66% [100 µM] (active); with UACC-62 melanoma, -90.1% [100 µM] (active); with LOX IMVI melanoma it was -73.4% [100 µM] (active); in the assay with SK-MEL-28 melanoma, -71.4% [100 µM] (active).

These data come from PubChem BioAssay (NCI).
